Assay outcomes from PubChem.
Rows were chosen to be rich in hits. Some 17% of all compounds tested hit in one or more screens of this group.
TGFb SMAD3 inh – qHTS for Inhibitors of TGF-b. HepG2 CAGA-GFP TGF-b/SMAD3 reporter, GFP fluorescence, 18 h; TGF-beta stimulated, 500 pg/mL final. Potency, µM (series often up to 46.1 µM), inactives show at the top dose activity, negative = inhibition, usual class: inhibitors. 410,000 tested, 1.2% active; also: % is scaled to controls: 0 for no effect and ±100 for the full control effect; nearly all actives have a fitted effect of over 65% in size
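Inhibition of TGF-beta-driven CAGA-GFP reporter expression in HEPG2 cells is measured by cellular GFP fluorescence after 18 h stimulation with 500 pg/mL recombinant TGF-beta in 1% FBS medium at 37 degrees C.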
HepG2 viability – qHTS for Inhibitors of TGF-b: Cytotox Counterscreen; HepG2 CAGA-GFP viability, ATP luminescence, 18 h; Potency, µM (doses to about 46.1 µM), for inactives: at the top dose activity change, negative = cytotoxicity, most hits filed as cytotoxic; 410,000 tested, 0.76% active
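CellTiter-Glo luminescence gave cytotoxicity after 18 hours at 37 degrees C. The cells were HepG2 CAGA-GFP in 1% FBS DMEM, stimulated with 500 pg/mL TGF-beta after compound addition. %Activity was normalised to no-cell wells (complete cell-killing) and DMSO (no toxicity), and curves were fitted and classified.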
ATXN2 expr inh – Primary qHTS for Inhibitors of ATXN expression; HEK-293 ATXN2-luciferase reporter, luminescence, 24 h; Potency, µM (titrated, usually from 57 µM), without a hit: at the top dose activity change, negative = inhibition, hits mostly inhibitors; 360,000 tested, 0.72% active; also: % is scaled to controls: 0 for no effect and ±100 for the full control effect; nearly all actives have a fitted effect of over 55% in size
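ATXN2-luciferase reporter cells (luciferase flanked by upstream and downstream ATXN2 gene portions) were treated 24 h at 37 °C with compounds at up to 57 uM. SteadyGlo luminescence gave expression; GF-AFC fluorescence gave viability.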
DT40 TDP1 CPT – qHTS for Inhibitors of human tyrosyl-DNA phosphodiesterase 1 (TDP1): qHTS in cells in presence of CPT; chicken DT40 Tdp1-/-;hTDP1 cells + 20 nM CPT, ATP luminescence, 48 h; Potency, µM (top dose mostly 46.2 µM), without a hit: top-dose activity change, negative = growth inhibition, hits mostly inhibitors; 420,000 tested, 12% active; also: % is scaled to controls: 0 for no effect and ±100 for the full control effect; nearly all actives have a fitted effect of over 55% in size
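Chicken DT40 Tdp1-/- cells complemented with human TDP1, 400 cells/well, exposed to compounds plus 20 nM camptothecin for at least 48 h at 37 C; viability read as ATP content by CellTiter-Glo luminescence.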
DT40 TDP1 no CPT – qHTS for Inhibitors of human tyrosyl-DNA phosphodiesterase 1 (TDP1): qHTS in cells in absence of CPT; DT40 Tdp1-/- hTDP1 cells, no CPT, ATP luminescence, 48 h; Potency, µM (doses to about 46.2 µM), for inactives: at the top dose activity change, negative = growth inhibition, usual class: inhibitors; 420,000 tested, 15% active; AID 686978, 2013; also: % is scaled to controls: 0 for no effect and ±100 for the full control effect; nearly all actives have a fitted effect of over 55% in size
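Compound effects on proliferation are scored in DT40 Tdp1-/-;hTDP1 cells in the absence of CPT. ATP levels (CellTiter-Glo luminescence) are recorded after a ≥48 hr, 37 °C incubation.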
S2 tox – Viability Counterscreen for Primary qHTS for Inhibitors of ATXN expression. 400,000 tested, 0.49% active. S2 cells (HEK-293 line with an ATXN2-luciferase reporter) viability, CellTiter-Fluor protease fluorescence, 24 h. Potency, µM (series often up to 56.7 µM), most hits filed as cytotoxic; also: nearly all actives have a fitted effect of over 40% in size
An asterisk follows results filed as active. Calls follow the shape of the dose curve; as a rule, active = well fitted curve in the direction sought with a large enough effect; inconclusive = small, poorly fitted or top-dose-only effect, or another doubt; inactive = no such curve, though single readings can be large; an effect the other way counts as inactive or inconclusive. Potency is read from the fitted curve at half-maximal effect.

What do the screens show for `Cc1cc(/C=C/c2c(C)cnc3ccccc23)ccc1N(C)C`?
TGFb SMAD3 inh: inconclusive; HepG2 viability: -66%; DT40 TDP1 CPT: 8.9µM*; DT40 TDP1 no CPT: 8.9µM*

What do the screens show for `CC1(C(=O)NS(=O)(=O)c2cccc(C#N)c2)CCN1C(=O)CC1CCCCC1` (centres undefined)?
TGFb SMAD3 inh: 9%; HepG2 viability: -5%; ATXN2 expr inh: 8%; DT40 TDP1 CPT: 1%; DT40 TDP1 no CPT: 7%; S2 tox: inactive

What do the screens show for `Cc1ccc(S(=O)(=O)c2nc(-c3ccccc3)oc2N2CCCC2)cc1`?
TGFb SMAD3 inh: 13%; HepG2 viability: 1%; ATXN2 expr inh: 2%; DT40 TDP1 CPT: -18%; DT40 TDP1 no CPT: 16%; S2 tox: inactive

What do the screens show for `CC(C)OC(=O)c1ccc(NCc2cc(O)ccc2O)cc1`?
TGFb SMAD3 inh: inconclusive; HepG2 viability: 2%; ATXN2 expr inh: inconclusive; DT40 TDP1 CPT: 1.2µM*; DT40 TDP1 no CPT: 2.3µM*

Results for CC(C)CCN1CCN(CC(c2ccccc2)c2ccccc2)CC1CCO (centres undefined) ?
TGFb SMAD3 inh: inconclusive; HepG2 viability: -19%; ATXN2 expr inh: -20%; DT40 TDP1 CPT: 23µM*; DT40 TDP1 no CPT: 21µM*; S2 tox: inconclusive

What do the screens show for `COc1ccc(CCC(=O)OCC(=O)Nc2sccc2C(N)=O)cc1`?
TGFb SMAD3 inh: 0%; HepG2 viability: -28%; ATXN2 expr inh: -1%; DT40 TDP1 CPT: -16%; DT40 TDP1 no CPT: 1%; S2 tox: inactive

What do the screens show for `Cn1cc(S(=O)(=O)N2CCCCC2)cc1C(=O)N1CCN(c2ccc(F)cc2)CC1`?
TGFb SMAD3 inh: inconclusive; HepG2 viability: 4%; ATXN2 expr inh: 6%; DT40 TDP1 CPT: inconclusive; DT40 TDP1 no CPT: inconclusive; S2 tox: inactive

Results for CCOC(=O)C1(CCCc2ccccc2)CCN(C(=O)[C@@H]2C[C@@H](C)NC(=S)N2)CC1 ?
TGFb SMAD3 inh: inconclusive; HepG2 viability: -2%; ATXN2 expr inh: -4%; DT40 TDP1 CPT: inconclusive; DT40 TDP1 no CPT: inconclusive; S2 tox: inconclusive

How did O=C(CCn1c(=O)[nH]c2ccccc21)NCC1Cc2cc(Cl)cc(-c3ccncc3)c2O1 (centres undefined) do in these assays?
DT40 TDP1 CPT: 4%; DT40 TDP1 no CPT: -27%; S2 tox: inactive

Results for CCOc1ccccc1NC(=O)c1cc2c(=O)[nH]c3ccccc3c2s1 ?
TGFb SMAD3 inh: 10%; HepG2 viability: -6%; ATXN2 expr inh: 11%; DT40 TDP1 CPT: -27%; DT40 TDP1 no CPT: 7%; S2 tox: inactive

How did Cc1ccc(-c2ccc(/C=N/c3ncn[nH]3)o2)cc1Cl do in these assays?
TGFb SMAD3 inh: inconclusive; HepG2 viability: -21%; ATXN2 expr inh: 16µM*; DT40 TDP1 CPT: 2%; DT40 TDP1 no CPT: inconclusive; S2 tox: inactive

What do the screens show for `Cc1cnc(NC(=O)Cc2c[nH]c3ccccc23)s1`?
TGFb SMAD3 inh: -3%; HepG2 viability: -16%; ATXN2 expr inh: 45%; DT40 TDP1 CPT: -9%; DT40 TDP1 no CPT: -12%; S2 tox: inactive

How did Cc1ccc(CNC(=O)C2CC3Cn4c(nc5cc6ccccc6cc54)C3N2C)o1 (centres undefined) do in these assays?
TGFb SMAD3 inh: -13%; HepG2 viability: 2%; ATXN2 expr inh: 9%; DT40 TDP1 CPT: 18µM*; DT40 TDP1 no CPT: inconclusive; S2 tox: inactive

How did COc1ccc(OCCN2CCC(C(=O)NC(c3ccc(Cl)cc3)c3ncccc3C)CC2)cc1 (centres undefined) do in these assays?
TGFb SMAD3 inh: inconclusive; HepG2 viability: -57%; ATXN2 expr inh: inconclusive; DT40 TDP1 CPT: 23µM*; DT40 TDP1 no CPT: inconclusive; S2 tox: inconclusive

Results for CCn1c(SCC(=O)c2[nH]c(C)c(C(C)=O)c2C)nnc1-c1ccncc1 ?
TGFb SMAD3 inh: 3%; HepG2 viability: -2%; ATXN2 expr inh: 15%; DT40 TDP1 CPT: -26%; DT40 TDP1 no CPT: inconclusive; S2 tox: inactive

Results for NC1=NC[C@@H](Cc2ccc(O)cc2)N1CCc1cccc2ccccc12 ?
TGFb SMAD3 inh: 2%; HepG2 viability: -3%; ATXN2 expr inh: 0%; DT40 TDP1 CPT: 18µM*; DT40 TDP1 no CPT: inconclusive; S2 tox: inactive

How did Cn1cc(S(=O)(=O)N2CCCCCC2)cc1C(=O)N1CCN(c2cccc(C(F)(F)F)c2)CC1 do in these assays?
TGFb SMAD3 inh: inconclusive; HepG2 viability: -4%; ATXN2 expr inh: inconclusive; DT40 TDP1 CPT: 16µM*; DT40 TDP1 no CPT: 23µM*; S2 tox: inconclusive

How did CN1C[C@@H]2[C@@H]3C(=O)N(C)C(=O)[C@@H]3[C@](Cc3ccccc3)(C1=O)N2C(=O)c1ccccc1 do in these assays?
TGFb SMAD3 inh: -10%; HepG2 viability: -16%; ATXN2 expr inh: 11%; DT40 TDP1 CPT: -6%; DT40 TDP1 no CPT: -2%; S2 tox: inactive

Results for Cc1cccc(C(P(=O)(c2ccccc2)c2ccccc2)P(=O)(c2ccccc2)c2ccccc2)n1 ?
TGFb SMAD3 inh: 0%; HepG2 viability: -4%; ATXN2 expr inh: 7%; DT40 TDP1 CPT: inconclusive; DT40 TDP1 no CPT: 16µM*; S2 tox: inactive

How did C[n+]1ccnc2cc(Cl)ccc21 do in these assays?
TGFb SMAD3 inh: 1.1µM*; HepG2 viability: 1.4µM*; DT40 TDP1 CPT: 0.63µM*; DT40 TDP1 no CPT: 0.71µM*

How did C/C(=N\NC(=O)c1c(Cl)cnn1C)c1ccc(NC(=O)c2ccc(Br)o2)cc1 do in these assays?
TGFb SMAD3 inh: -25%; HepG2 viability: -18%; ATXN2 expr inh: 2%; DT40 TDP1 CPT: inconclusive; DT40 TDP1 no CPT: -17%; S2 tox: inactive

What do the screens show for `O=C(CN(C(=O)CCC(=O)Nc1ccccn1)c1ccccc1F)NCc1ccc2c(c1)OCO2`?
TGFb SMAD3 inh: -3%; HepG2 viability: -1%; ATXN2 expr inh: -18%; DT40 TDP1 CPT: 11%; DT40 TDP1 no CPT: -7%; S2 tox: inactive

What do the screens show for `CCOC(=O)[C@]12CCCC=C1N(Cc1ccc3c(c1)OCO3)C(=O)[C@H](CC(=O)N1CCCC1)C2`?
ATXN2 expr inh: 6%; DT40 TDP1 CPT: inconclusive; DT40 TDP1 no CPT: 21µM*; S2 tox: inactive
